Experimental data: PubChem BioAssay (NCATS)
Several values for one entry are separate records, joined by “and”; a condition that tells them apart may be missing. Equal values may be shown once. Inconclusive results are not listed. Entries that show only a call come without a potency. A number with no mark means an inactive call. Activity calls are given as the source filed them. The call rests on the fitted dose curve; in most records, active means well fitted cell-killing curve with a large enough effect; inconclusive means small, poorly fitted or top-dose-only effect, or effect the other way; inactive means no such curve, though single readings can be large or run the other way.

Assay: Viability qHTS for spleen associated tyrosine kinase inhibitor (SYKi) naive MV4-11 cells (AID 1963823); further: nearly all actives have a fitted effect of over 40% in size
Procedure, shortened: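 In this viability screen, compounds acted on SYK inhibitor naive MV4-11 cells for three days (72 hr, 37 C). Remaining viable cells were measured by CellTiter-Glo luminescence following a 10 min room-temperature development.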
Potency means the concentration at half of the fitted maximal effect.

| SMILES | Potency | viability (% of control) |
| --- | --- | --- |
| CC(=O)OCCC(C)CCC1C(C)(O)CCC2C(C)(C)CCCC21C (stereo not drawn) | inactive |  |
| CC(C)OC(=O)c1cc(C(=O)OC(C)C)cc([N+](=O)[O-])c1 | 27.9 µM (active) |  |
| CC(=O)/C=C/C1(O)C(C)=CC(=O)CC1(C)C (stereo not drawn) | inactive |  |
| COc1cc([C@@H](O[C@@H]2O[C@H](CO)[C@@H](O)[C@H](O)[C@H]2O)[C@@H]2CO[C@H](c3ccc(O)c(OC)c3)[C@H]2CO)ccc1O | inactive |  |
| CC1=C2C3OC(=O)C(C)C3(O)CCC2(C)CCC1 (stereo not drawn) | inactive |  |
| CC1C(=O)CC2C3CCC(C(=O)O)C12CC3(C)CO (stereo not drawn) | inactive |  |
| COCCN1CCC(C(=O)NO)(S(=O)(=O)c2ccc(Oc3ccc(OC(F)(F)F)cc3)cc2)CC1 | 20.6 µM (active) |  |
| COc1c(C)c(OCC(O)C(C)(C)O)cc2c1CNC2=O (stereo not drawn) | inactive |  |
| CCC[C@@H]1C[C@@H](C(=O)N[C@H](C(C)Cl)[C@H]2O[C@H](SC)[C@H](O)[C@@H](O)[C@H]2O)N(C)C1 (stereo partly drawn) | inactive |  |
| C[C@@H]1CC2C3C[C@H](F)C4=CC(=O)C=C[C@]4(C)[C@@]3(F)[C@@H](O)C[C@]2(C)[C@@]1(OC(=O)c1ccco1)C(=O)SCF (stereo partly drawn) | 6.61 µM (active) |  |
| CNC(=S)NS(=O)(=O)c1cc(CCNC(=O)c2cc(Cl)ccc2OC)ccc1OC | inactive |  |
| C[C@@H]1C[C@H]2[C@@H]3CCC4=CC(=O)C=C[C@]4(C)[C@@]3(F)[C@@H](O)C[C@]2(C)[C@@]1(O)C(=O)COP(=O)(O)O | inactive |  |
| OCC1OC(Oc2cc(O)c3c(c2)OC(c2ccc(O)cc2)C(O)C3)C(O)C1O (stereo not drawn) | inactive |  |
| CNCCC(Oc1ccc(C(F)(F)F)cc1)c1ccccc1 (stereo not drawn) | 18.8 µM (active) |  |
| CC/C=C\C[C@H]1C(=O)C=C[C@@H]1CCCCCCCC(=O)O | 16.4 µM (active) |  |
| C[C@@H]1O[C@@H](O[C@H]2[C@H](O)[C@@H](O)[C@H](OC[C@H]3O[C@@H](OC(=O)[C@]45CCC(C)(C)C[C@H]4C4=CCC6[C@@]7(C)CC[C@H](O[C@@H]8OC[C@H](O)[C@H](O[C@@H]9O[C@H](CO)[C@@H](O)[C@H](O)[C@H]9O)[C@H]8O)[C@@](C)(CO)C7CC[C@@]6(C)[C@]4(C)CC5)[C@H](O)[C@@H](O)[C@@H]3O)O[C@@H]2CO)[C@H](O)[C@H](O)[C@H]1O (stereo partly drawn) |  | 98% [at 9.25 µM] |
| CC(C)C1(O)NC(=O)C(CC2(O)c3ccccc3N3C(=O)C(C)(C)NC32)n2c1nc1ccccc1c2=O (stereo not drawn) | inactive |  |
| CC(C)S(=O)(=O)N[C@H]1CCOC[C@@H]1c1ccc(-c2ccc(C#N)s2)cc1 | inactive |  |
| CC(C)=CCC/C(C)=C/CO[C@@H]1O[C@H](CO[C@@H]2O[C@@H](CO)[C@H](O)[C@H]2O)[C@@H](O)[C@H](O)[C@H]1O | inactive |  |
| CC1(C(=O)O)CCCC2(C)C3CCC4CC3(CCC12)CC4(O)CO (stereo not drawn) | inactive |  |
| COc1ccc(-c2ccccc2)cc1NS(=O)(=O)c1cc(Cl)cc(Cl)c1O | inactive |  |

| SMILES | Potency | viability (% of control) |
| --- | --- | --- |
| Cc1c(-c2ccc(O)cc2)n(Cc2ccc(OCCN3CCCCCC3)cc2)c2ccc(O)cc12 | 18.8 µM (active) and 8.33 µM (active) |  |
| C/C=C(\C)C(=O)O[C@@H](C)[C@H]1CC[C@]2(O)C3CCC4C[C@@H](OC5CC(OC)C(OC6CC(OC)C(OC7CC(OC)C(OC8OC(C)C(OC9OC(CO)C(O)C(O)C9O)C(OC)C8O)C(C)O7)C(C)O6)C(C)O5)CC[C@]4(C)C3[C@H](O)[C@@H](O)[C@]12C (stereo partly drawn) |  | 34.7% [at 9.25 µM] |
| CC(=O)OC1CC(C)(C(=O)O)CC2C3=CC(=O)C4C5(C)CCC(OC6OC(C(=O)O)C(O)C(O)C6OC6OC(C(=O)O)C(O)C(O)C6O)C(C)(C)C5CCC4(C)C3(C)CCC12C (stereo not drawn) |  | 70.5% [at 9.25 µM] |
| CC(C)C1NC(=O)C(CC2(O)c3ccccc3N3C(=O)C(Cc4ccccc4)NC32)NC1=O (stereo not drawn) | inactive |  |
| C[C@H]1CC(=O)C2=C(C1)C(O)C(O)[C@@]1(O)[C@H]2C(=O)c2cccc(O)c2[C@@H]1O (stereo partly drawn) | inactive |  |
| Cc1ncc([N+](=O)[O-])n1CC(O)CN1CCOCC1 (stereo not drawn) | inactive |  |
| C[C@@H]1O[C@@H](O[C@H]2[C@H](O[C@H]3CC[C@@]4(C)C(CC[C@]5(C)C4CC=C4[C@@H]6CC(C)(C)CC[C@]6(C(=O)O[C@@H]6OC[C@H](O)[C@H](O)[C@H]6O[C@@H]6O[C@@H](C)[C@H](O[C@@H]7O[C@H](CO)[C@@H](O)[C@H](O)[C@H]7O)[C@H](O)[C@H]6O)[C@H](O)C[C@]45C)C3(C)C)O[C@H](CO)[C@@H](O[C@@H]3OC[C@@H](O)[C@H](O)[C@H]3O)[C@@H]2O)[C@H](O)[C@H](O)[C@H]1O (stereo partly drawn) |  | 79.8% [at 9.25 µM] |
| CC1(C)CCCC2(C)C(C(=O)O)=CCC12 (stereo not drawn) | inactive |  |
| CC(=O)[C@H]1CC[C@H]2[C@@H]3CC=C4C[C@@H](OS(=O)(=O)O)CC[C@]4(C)[C@H]3CC[C@]12C | inactive |  |
| CC1=C2C(=O)O[C@@H](c3ccoc3)[C@]2(C)CCC1 | inactive |  |
| O=C(O)c1ccc(O)c2ncc(N3CCCN(CCc4cccc5ccccc45)CC3)cc12 | 18.4 µM (active) |  |
| O=C1NCCSc2c1sc1ccc(O)cc21 | 2.59 µM (active) |  |
| CC1=CCC[C@@H]2[C@@](C)(CCc3ccoc3)[C@H](C(=O)O)CC[C@@]12C | 2.86 µM (active) |  |
| Cn1ccc(NC(=O)c2cc(Oc3ccc(C(=O)N4CCC4)c(F)c3)c3c(c2)OC(C)(C)C3)n1 | inactive |  |
| CN1[C@@H]2CC[C@H]1CC(OC(=O)C(CO)c1ccccc1)C2 (stereo partly drawn) | inactive |  |
| CN1C2CCC1CC(OC(=O)[C@H](CO)c1ccccc1)C2 (stereo partly drawn) | 0.651 µM (active) |  |
| C[C@H]1[C@H](/C=C/c2ccc(-c3ccccc3C#N)cn2)[C@@H]2[C@@H](C)OC(=O)[C@@H]2C[C@@H]1C | 8.2 µM (active) |  |
| C/C=C1/[C@H](O[C@@H]2O[C@H](CO)[C@@H](O)[C@H](O)[C@H]2O)OC=C(C(=O)OC)[C@H]1CC(=O)OCCc1ccc(OC(=O)C[C@@H]2C(C(=O)OC)=CO[C@@H](O[C@@H]3O[C@H](CO)[C@@H](O)[C@H](O)[C@H]3O)/C2=C/C)cc1 |  | 67.3% [at 9.25 µM] |
| C[n+]1ccc(-c2c3nc(c(-c4cc[n+](C)cc4)c4ccc([nH]4)c(-c4cc[n+](C)cc4)c4nc(c(-c5cc[n+](C)cc5)c5ccc2[nH]5)C=C4)C=C3)cc1 | inactive |  |
| C=CC(C)(O)CC/C=C(/C)C(=O)OC1C(OC2OCC(OC3OC(CO)C(O)C(O)C3O)C(OC3OCC(O)C(OC4OC(C)C(O)C(O)C4O)C3O)C2O)COC(OC(=O)C23CCC(C)(C)CC2C2=CCC4C5(C)CCC(OC6OC(CO)C(OC7OC(CO)C(O)C(OC8OCC(O)C(O)C8O)C7O)C(O)C6O)C(C)(C)C5CCC4(C)C2(C)CC3O)C1O (stereo not drawn) |  | 68.9% [at 4.97 µM] |
| CC(C)c1c(NC(=O)Nc2ccc(Cl)cc2)c(=O)n(-c2ccccc2)n1C | inactive |  |

| SMILES | Potency | viability (% of control) |
| --- | --- | --- |
| CC(C)=CCc1ccc(Oc2c(O)cc(C)cc2CO)c(C(=O)O)c1O | inactive |  |
| CC1C/C=C/C=C\CCCCC(O)C/C=C/C(=O)O1 (stereo not drawn) | inactive |  |
| COc1c(C(CC(C)C)OC(C)=O)ccc(Oc2c(O)cc(C)cc2/C=C/C(C)=O)c1C(=O)O (stereo not drawn) | inactive |  |
| O=C(O)CC1CC(c2ccccc2)=NO1 (stereo not drawn) | inactive |  |
| N#C[C@@H]1C[C@H](F)CN1C(=O)CNC1[C@H]2CN(C(=O)c3ccc(F)cc3)C[C@@H]12 (stereo partly drawn) | inactive |  |
| COc1cc(C2OCC3(O)C(c4ccc(O[C@@H]5O[C@H](CO)[C@@H](O)[C@H](O)[C@H]5O)c(OC)c4)OCC23O)ccc1O (stereo partly drawn) | inactive |  |
| C=C1CC[C@@H]2[C@](C)(CO[C@@H]3O[C@H](CO)[C@@H](O)[C@H](O)[C@H]3O)CCC[C@@]2(C)[C@@H]1CCC1=CCOC1=O | inactive |  |
| CC(O)C1CCC2C3CCC4CC(OC5OC(C(=O)O)C(O)C(O)C5O)CCC4(C)C3CCC12C (stereo not drawn) | inactive |  |
| CC1CCC2(C)C(CC(O)C(O)C23CO3)C1(C)CCC1=CC(O)OC1=O (stereo not drawn) | inactive |  |
| CC(CO[C@@H]1O[C@H](COC(=O)/C=C/c2ccc(O)c(O)c2)[C@@H](O)[C@H](O)[C@H]1O)C1(O)COC(=O)C1 (stereo partly drawn) | inactive |  |
| C=CC(C)(O)CC[C@H]1C(=C)CCC2[C@](C)(C(=O)O)CCC[C@@]21C (stereo partly drawn) | inactive |  |
| Cc1cc2c(F)c(Oc3ncnn4cc(OCC(C)OC(=O)C(C)N)c(C)c34)ccc2[nH]1 (stereo not drawn) | 10.3 µM (active) |  |
| Cc1ccc(C)c(NC(=O)CNS(=O)(=O)c2ccc3[nH]c(=O)oc3c2)c1 | inactive |  |
| CCOC(=O)OCC/C(SC(=O)OCC)=C(\C)N(C=O)Cc1cnc(C)nc1N | inactive |  |
| O=C(O)c1cc(O[C@@H]2O[C@H](CO[C@@H]3OC[C@@H](O)[C@H](O)[C@H]3O)[C@@H](O)[C@H](O)[C@H]2O)c2ccccc2c1O | inactive |  |
| COC(=O)[C@H](OC(C)=O)[C@H]1C(C)(C)C(=O)[C@H]2CC3=C4CC(=O)O[C@@H](c5ccoc5)[C@]4(C)CCC3[C@@]1(C)C2=O (stereo partly drawn) | inactive |  |
| CC1=CC[C@]2(C(=O)O[C@@H]3O[C@H](CO[C@@H]4O[C@H](CO)[C@@H](O[C@@H]5O[C@@H](C)[C@H](O)[C@@H](O)[C@H]5O)[C@H](O)[C@H]4O)[C@@H](O)[C@H](O)[C@H]3O)CC[C@]3(C)C(CCC4[C@@]5(C)C[C@@H](O)[C@H](O)[C@@](C)(CO)C5CC[C@]43C)C2C1C (stereo partly drawn) |  | 78.2% [at 9.25 µM] |
| c1ccc(-c2cnn3cc(-c4ccc(OCCN5CCOCC5)cc4)cnc23)cc1 | 0.0184 µM (active) |  |
| C=CC1(C)C=C2C(=O)OC(=O)C3=C(CCCC3(C)C)C2(O)CC1 (stereo not drawn) | inactive |  |
| CCOc1cccc2c1OC(c1ccc(F)cc1)C([N+](=O)[O-])=C2 (stereo not drawn) | 1.16 µM (active) |  |
| CC1(C)CCC[C@@]2(C)[C@H]1[C@H](O)C=C1COC(=O)[C@@]12O | inactive |  |
